The source of these data is PubChem BioAssay AID1053180 (Broad Institute, 2014).

In all, about 9,600 compounds went through this assay and about 20 (0.2%) were called active. The sample holds actives, similar compounds and a random draw of the others, so the mix is not that of the screen. Unmarked numbers belong to inactive results.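 Rule for the calls: active = highest normalized replicate activity of 15 or more, or at least half the replicates reach 15 or more; inactive = neither condition met.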

A short description of this test: Pax4 mRNA upregulation in alpha cells – RT-PCR, mouse alpha TC1 cells, single point, primary screen (AID 1053180).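 Note: Pax4 Ct normalized to GAPDH with activation seen as lower delta delta Ct; plate controls were plate neutral control wells for no effect and Pax4 plasmid positive control for full effect.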 The conditions noted are these: Pax4 mRNA qPCR, 6 days, at 10 µM, hits give high values, 100% = Pax4 plasmid added at qPCR.
Consider `C/C=C/c1ccc([C@@H]2[C@H](CO)N(C(C)=O)[C@H]2CNC(=O)c2ccccc2)cc1`, for which the activation was 0.0015%.

As for `O=C(NC[C@@H]1[C@@H](c2ccccc2)[C@@H](CO)N1Cc1ccccn1)C1CCCC1`, the activation is -0.003%.

For `O=C(C[C@@H]1CC[C@@H]2[C@H](COC[C@@H](O)CN2CCC(F)(F)F)O1)NCc1ccc2c(c1)OCO2`, the activation is -0.005%.

Regarding `COc1ccc2c3c(n(C)c2c1)[C@H](CO)N(CC1CC1)CC31CN(C(=O)c2ccc3c(c2)OCO3)C1`, the activation is 0.0045%.

Consider `N#C[C@@H]1N[C@@H](CO)[C@@H]1c1ccc(C#CC2CCCCC2)cc1`, for which the activation is 0.001%.

With `COCC(=O)N1C[C@@H](C)[C@@H](OC)CN(C)C(=O)c2ccc(NC(=O)Nc3cccc(F)c3)cc2OC[C@H]1C`, the activation was -0.0005%.

On to `C[C@@H]1CCCCO[C@@H](CN(C)S(=O)(=O)c2ccc(F)cc2)[C@H](C)CN([C@@H](C)CO)C(=O)c2cc(N(C)C)ccc2O1`, for which the activation is 0.002%.

Turning to `O=C(C1CCOCC1)N1CC(=O)N2[C@H](C1)[C@@H](c1ccc(-c3cccnc3)cc1)[C@@H]2CO`, the activation is 0%.

Turning to `CC(C)[C@H]1COCn2nncc2CC[C@H](C)C(=O)N1`, the activation is 0.0005%.

For the compound `O=C(C[C@H]1C[C@H]2c3cc(NS(=O)(=O)c4ccccc4)ccc3O[C@H]2[C@H](CO)O1)N1CCOCC1`, the activation is 0.0015%.

Take `COc1ccccc1-c1ccc([C@H]2[C@@H](CO)N[C@@H]2CNC(=O)C2CC2)cc1`: the activation is 0.001%.

For the compound `O=C(C[C@@H]1C[C@@H]2c3cc(NS(=O)(=O)c4ccc(F)cc4)ccc3O[C@@H]2[C@@H](CO)O1)N1CCc2ccccc2C1`, the activation is 0.011%.

In the case of `CCC(=O)N1CC2(C1)CN(C(=O)c1cnccn1)[C@@H](CO)c1c2c2ccc(OC)cc2n1C`, the activation was 0.0005%.

Take `O=C(NC1CCCC1)[C@@H]1[C@@H](CO)[C@@H]2Cn3c(ccc(C4=CCCCC4)c3=O)[C@H]1N2CC1CC1`: the activation is 0%.

In the case of `CCS(=O)(=O)Nc1ccc2c(c1)C(=O)N(C)[C@@H]1CC[C@H](CC(=O)NC3CCCCC3)O[C@@H]1CO2`, the activation is 0%.

For the compound `COc1ccc(C[C@@H]2CCn3cc(nn3)COC[C@H](C)NC2=O)cc1`, the activation was 0.0005%.

Turning to `CO[C@H](CN(C)Cc1cc(F)ccc1F)[C@@H](C)CN(C(=O)Nc1ccc(C(F)(F)F)cc1)[C@H](C)CO`, the activation was 0.0245%.

In the case of `C/C=C/c1ccc(C2[C@@H]3CN(S(=O)(=O)c4ccccc4F)C[C@H]2N3)cc1` (stereo not given in full), the activation is 0.01%.

On to `COc1cccc(-c2cccc(-c3nc(C(=O)Nc4ccc(-c5ccccc5)cc4)cc4c3[C@@H](CCO)N(S(=O)C(C)(C)C)C4)c2)c1` (stereo not given in full), for which the activation was 42.4% (active).

Take `O=C(O)[C@H]1[C@H](CO)[C@H]2Cn3c(ccc(-c4cccc(F)c4)c3=O)[C@H]2N1C(=O)c1ccccn1`: the activation was 0.0005%.

Turning to `COc1ccc(S(=O)(=O)Nc2ccc3c(c2)CC(=O)N([C@H](C)CO)C[C@@H](C)[C@H](CN(C)Cc2ccc(C(=O)Nc4ccccc4N)cc2)O3)cc1`, the activation was 0.03%.

`CO[C@H]1CN(C)C(=O)c2ccc(NC(=O)c3nc4ccccc4s3)cc2OC[C@H](C)N(Cc2cccnc2)C[C@@H]1C`: the activation is 0.009%.

As for `C[C@@H]1CN([C@@H](C)CO)C(=O)CCCn2nncc2CO[C@H]1CN(C)C(=O)c1cc(-c2ccccc2)on1`, the activation is 0.0055%.

For `O=C(C[C@@H]1CC[C@@H]2[C@H](COC[C@@H](O)CN2Cc2cc(F)ccc2F)O1)NCc1ccc(Oc2ccccc2)cc1`, the activation was 0.098%.

Take `Cc1noc(C)c1S(=O)(=O)N(C)C[C@H]1Oc2ccc(NC(=O)c3ccncc3)cc2CC(=O)N([C@H](C)CO)C[C@H]1C`: the activation is -0.009%.

Consider `COc1ccc(S(=O)(=O)Nc2ccc3c(c2)CC(=O)N([C@H](C)CO)C[C@H](C)[C@H](CN(C)Cc2ccc(C(=O)Nc4ccccc4N)cc2)O3)cc1`, for which the activation is 15.1% (active).

For `COc1ccc2c3c(n(C)c2c1)[C@@H](CO)N(C)CC31CCN(C(=O)c2ccc3c(c2)OCO3)CC1`, the activation is 0.0125%.

In the case of `CN1C(=O)c2cc(NC(=O)c3cnccn3)ccc2OC[C@@H]2O[C@H](CC(=O)NCC3CCCCC3)CC[C@@H]21`, the activation is 0.05%.

For the compound `CCC(=O)N1[C@H](CO)[C@@H]2c3ccccc3N(C(=O)Nc3ccc(Cl)cc3)C[C@@H]21`, the activation is -0.0015%.

As for `O=C(C[C@H]1CC[C@@H]2[C@H](COC[C@H](O)CN2Cc2nccs2)O1)N1CCC(Cc2ccccc2)CC1`, the activation was 0.0115%.

As for `CN(C)CC(=O)N1[C@H](C(=O)Nc2nccs2)[C@@H](CO)[C@@H]2Cn3c(ccc(C4=CCCCC4)c3=O)[C@@H]21`, the activation is 0%.

On to `C[C@H](CO)N1C[C@H](C)[C@@H](CN(C)Cc2ccc(Oc3ccccc3)cc2)Oc2c(NC(=O)CCC(F)(F)F)cccc2C1=O`, for which the activation was 0.039%.

Consider `CC(C)CC#Cc1ccc([C@H]2[C@@H](CO)N3CCCCN(C(=O)Nc4ccccc4)C[C@@H]23)cc1`, for which the activation was 0.0025%.

`COCC(=O)N1CCC2(CC1)CN(Cc1ccccc1Cl)[C@H](CO)c1[nH]c3cc(OC)ccc3c12`: the activation was 0.0015%.

For `CO[C@H]1CC[C@H]2CCOc3c(C#N)cccc3C(=O)N(C)C[C@H](OC)[C@H](C)C(=O)N(C)C[C@@H]1O2`, the activation was -0.0005%.

With `CN(C)C(=O)c1cccc(-c2ccc(C3[C@@H]4CN(Cc5cocn5)C[C@H]3N4)cc2)c1` (stereo not given in full), the activation is 0.001%.

With `C[C@@H]1CN([C@@H](C)CO)C(=O)c2c(c3ccccc3n2C)-c2ccccc2CO[C@H]1CN(C)C(=O)[C@H](Cc1ccccc1)N(C)C`, the activation was 0.0095%.

For `Cc1noc(C)c1S(=O)(=O)Nc1ccc2c(c1)C(=O)N([C@H](C)CO)C[C@H](C)[C@H](CN(C)Cc1ccc(C(=O)O)cc1)OCCCC[C@H](C)O2`, the activation is -0.0005%.

With `CO[C@H]1CN(C)C(=O)c2cc(NC(=O)CC(F)(F)F)ccc2OC[C@@H](C)N(CC2CC2)C[C@@H]1C`, the activation is -0.0005%.

For the compound `O=C(Nc1ccc(F)cc1)N1C[C@@H]2N[C@H](C1)C2c1ccc(/C=C/c2ccccc2)cc1` (stereo not given in full), the activation is 1.76%.
